According to PubChem BioAssay (NCATS):
Inconclusive results are not listed. Active and inactive are the calls of the source. Calls follow the shape of the dose curve; as a rule, active = well fitted inhibition curve with a large enough effect; inconclusive = small, poorly fitted or top-dose-only effect; inactive = no such curve, though single readings can be large or run the other way.

Assay: qHTS Screen of the MIPE 4.0 Collection Against Ewings Sarcoma (TC32) (AID 1259256); also: nearly all actives have a fitted effect of over 45% in size;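 as to viability (percent of control): 100% = DMSO-treated cells and 0% = medium-only wells without cells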
Details: TC32 Ewing sarcoma viability, CellTiter-Glo, 48 h; series mostly up to 45.8 µM; viability (percent of control): at the top concentration
Excerpt: There is a large unmet medical need for treatments for Ewing sarcoma, a pediatric sarcoma. We sought to identify compounds that inhibited Ewing sarcoma cells in vitro with the goal to then test promising drugs in two drug combinations in vitro to look for synergistic drug combinations. Promising combinations would then proceed to additional validation, including in vivo testing.
Using the NCATS developed oncology compound library called the Mechanism of Interrogation Plate (MIPE), four Ewing sarcoma cell lines were evaluated (TC32, TC71, RDES, EW8). Compounds, in a 12-point titration series, were incubated with cells for 48 hours and the read out was cell viability (CellTiter-Glo from Promega). These initial experiments were used to select appropriate concentrations of each single agent for subsequent two-drug matrix combinations such that the concentrations in the matrices would span both activity and non-activity.
Cells, in the log phase of growth, were seeded in 5 uL of RPMI plus 5% FBS, […] L-glutamine, 100 U/ml penicillin and 100 ug/ml streptomycin into 1536-well solid-bottom white tissue culture treated Greiner Bio One Plates (789173-F) using a MultiDrop Combi (Thermofisher Scientific) dispenser and a small sterile cassette. One column was media alone to be used as a :"no cells" control. The plates were then covered with sterilized stainless steel gasketed lids from Kalypsys. After allowing cells to attach for 4 hours, 23 nL of test compound or control (negative control DMSO and positive control 9.2 uM Bortezomib-final) were added from a 1536-well polypropylene compound source plate to each well using a 1536 head pin tool from Kalypsys. Cells were then incubated for 48 hours at 37C, 95% relative humidity and 5% CO2. After 48 hours, plates were removed from the incubator and 3 uL of CellTiter-Glo (Promega) was added using an Aurora Flying Reagent Dispenser Bioraptor. Plates were incubated at room temperature for 10 minutes prior to reading the luminescence on the Viewlux (PerkinElmer). The relative luciferase units are used to calculate the percent activity using the activity of DMSO in the cells and no cells columns for normalization of no inhibition and full inhibition respectively.
Potency is read from the fitted curve at half-maximal effect.

Compound	Potency	viability (percent of control)
C=C(C)[C@H]1Cc2c(ccc3c2O[C@@H]2COc4cc(OC)c(OC)cc4[C@@H]2C3=O)O1	0.743 µM (active)	–
O=C1CC[C@@]2(O)[C@H]3Cc4ccc(O)c5c4[C@@]2(CCN3CC2CC2)[C@H]1O5	–	122% (inactive)
CN1CCN(C(=O)O[C@H]2c3nccnc3C(=O)N2c2ccc(Cl)cn2)CC1	–	109% (inactive)
Cn1c(CCCC(=O)O)nc2cc(N(CCCl)CCCl)ccc21	–	107% (inactive)
N[C@@H](Cc1ccc(N(CCCl)CCCl)cc1)C(=O)O	–	93.8% (inactive)
CNC(=O)N1N=C(c2ccc(N)cc2)c2cc3c(cc2CC1C)OCO3 (stereo unspecified)	11.8 µM (active)	–
CCCC(C)(COC(N)=O)COC(=O)NC(C)C (stereo unspecified)	–	113% (inactive)
CNCC(O)c1ccc(O)cc1 (stereo unspecified)	–	122% (inactive)
COc1ccc(C(=O)c2c(C)n(CCN3CCOCC3)c3ccccc23)cc1	–	100% (inactive)
C[C@@H]1O[C@@H](O[C@H]2C[C@@H](O)[C@]3(CO)[C@H]4[C@H](O)C[C@]5(C)[C@@H](C6=CC(=O)OC6)CC[C@]5(O)[C@@H]4CC[C@]3(O)C2)[C@H](O)[C@H](O)[C@H]1O	0.059 µM (active)	–
COC[C@@H](NC(C)=O)C(=O)NCc1ccccc1	–	131% (inactive)
O=C(O)C(=O)c1cn(Cc2ccccc2)c2ccc(-c3ccc(OC(F)(F)F)cc3)cc12	–	108% (inactive)
CN(C)CCc1ccc(O)cc1	–	104% (inactive)
CNC(=O)c1ccc(N2C(=S)N(c3ccc(C#N)c(C(F)(F)F)c3)C(=O)C23CCC3)cc1F	23.5 µM (active)	–
Fc1ccc(C(OCCN2CCN(CCCc3ccccc3)CC2)c2ccc(F)cc2)cc1	26.4 µM (active)	–
Cc1sc2c(c1C)C(c1ccc(Cl)cc1)=N[C@@H](CC(=O)OC(C)(C)C)c1nnc(C)n1-2	1.32 µM (active)	–
C[C@@H]1[C@@H](CC(C[C@H]2O[C@@H]3O[C@]4(C)CC[C@@H]5[C@H](C)CC[C@@H]([C@H]2C)[C@@]35OO4)C[S+](=O)([O-])c2ccc(COC(=O)N(C)C)cc2)O[C@@H]2O[C@]3(C)CC[C@H]4[C@H](C)CC[C@@H]1[C@@]24OO3 (stereo partly specified)	0.469 µM (active)	–
C[C@@H]1[C@@H](C(=O)C[C@H]2O[C@@H]3O[C@]4(C)CC[C@@H]5[C@H](C)CC[C@@H]([C@H]2C)[C@@]35OO4)O[C@@H]2O[C@]3(C)CC[C@H]4[C@H](C)CC[C@@H]1[C@@]24OO3	20.9 µM (active)	–
O=P1(NCCCl)OCCCN1CCCl (stereo unspecified)	–	109% (inactive)
CC(O)(CS(=O)(=O)c1ccc(F)cc1)C(=O)Nc1ccc(C#N)c(C(F)(F)F)c1 (stereo unspecified)	2.64 µM (active)	–
COc1ccc2c(c1OC)CN1CCc3cc4c(cc3C1C2)OCO4 (stereo unspecified)	–	85.9% (inactive)
Cn1cc(C2=C(c3cn(C4CCN(Cc5ccccn5)CC4)c4ccccc34)C(=O)NC2=O)c2ccccc21	8.33 µM (active)	–
O=c1[nH]c2ccccc2n1CCCN1CCC(n2c(=O)[nH]c3cc(Cl)ccc32)CC1	–	112% (inactive)
CN(C)[C@@H]1C(=O)C(C(N)=O)=C(O)[C@@]2(O)C(=O)C3=C(O)c4c(O)cccc4[C@@](C)(O)[C@H]3C[C@@H]12	6.62 µM (active)	–
C#CCN(C)[C@H](C)Cc1ccccc1	–	108% (inactive)
CN(C)CCN(C)CCc1ccc(Cl)c(Cl)c1	–	106% (inactive)
